Experiment [1] is described as follows: qHTS RealTime-Glo MT Cell Viability Assay in HepG2 cells - 40 hour (AID 1224870). Also: nearly all actives have a fitted effect of over 50% in size. Also: potency is read from the fitted curve at half-maximal effect. A digest of the protocol:
(§1)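 HepG2 cells mixed with RealTime-Glo MT reagents (NanoLuc plus cell-permeant prosubstrate) were seeded at 600 cells/well, incubated 5 h at 37 C/5% CO2, then pinned with compounds in DMSO; nonlytic luminescence tracked viability during 40 h treatment.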
(qHTS replaces the single test concentration by a dilution series.)

Experiment [2] in a line: A CellTox Green Cytotoxicity Assay to monitor cytotoxicity in HEK293 cells - 40 hour (AID 1224871). Also: nearly all actives have a fitted effect of over 45% in size. Also: potency is read from the fitted curve at half-maximal effect. In short, it runs like this:
(§2)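 HEK293 cells premixed with CellTox Green dye were seeded at 600 cells/well and left 5 h at 37 C/5% CO2 before pin transfer of 23 nL compound in DMSO. Fluorescence from dye bound to dead-cell DNA was read during 40 h treatment.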

Experiment [3] is described as follows: qHTS RealTime-Glo MT Cell Viability Assay in HepG2 cells - 8 hour (AID 1224873). Also: nearly all actives have a fitted effect of over 55% in size. A digest of the protocol: as §1
The nature of experiment [4]: qHTS RealTime-Glo MT Cell Viability Assay in HEK293 cells - 40 hour (AID 1224874). Also: nearly all actives have a fitted effect of over 50% in size. Also: potency is read from the fitted curve at half-maximal effect. Conditions: RealTime-Glo luminescence; max response: active compounds read low. A digest of the protocol: (§3)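 HEK293 cells mixed with RealTime-Glo reagents (NanoLuc plus cell-permeant prosubstrate) at 600 cells/well, preincubated 5 h at 37 C/5% CO2, then given 23 nL compound in DMSO. Nonlytic luminescence from viable cells was read at 0, 8, 16, 24, 32 and 40 h.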

Experiment [5] can be described thus: A CellTox Green Cytotoxicity Assay to monitor cytotoxicity in HEK293 cells - 24 hour (AID 1224875). Also: nearly all actives have a fitted effect of over 45% in size. Also: potency is read from the fitted curve at half-maximal effect. In short, it runs like this: as §2
Experiment [6] is described as follows: A CellTox Green Cytotoxicity Assay to monitor cytotoxicity in HepG2 cells - 16 hour (AID 1224876). Also: nearly all actives have a fitted effect of over 45% in size. Also: potency is read from the fitted curve at half-maximal effect. A digest of the protocol: (§4)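 HepG2 cells were seeded together with the CellTox Green dye at 600 cells/well, left 5 h at 37 C/5% CO2, then given compounds in DMSO. Fluorescence from dye bound to dead-cell DNA was read repeatedly over 40 h of treatment at 37 C.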

Experiment [7] is described as follows: qHTS RealTime-Glo MT Cell Viability Assay in HepG2 cells - 32 hour (AID 1224877). Also: nearly all actives have a fitted effect of over 55% in size. Also: potency is read from the fitted curve at half-maximal effect. A digest of the protocol: (§5)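 HepG2 suspension premixed with RealTime-Glo reagents is plated at 600 cells per well and left 5 h at 37 C/5% CO2. Compounds in DMSO then go in, and bioluminescence reflecting viable cell number is recorded over 40 h.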
Experiment [8] is described as follows: A CellTox Green Cytotoxicity Assay to monitor cytotoxicity in HepG2 cells - 24 hour (AID 1224878). Also: nearly all actives have a fitted effect of over 45% in size. Also: potency is read from the fitted curve at half-maximal effect. A digest of the protocol:
as §4

Experiment [9] is described as follows: A CellTox Green Cytotoxicity Assay to monitor cytotoxicity in HepG2 cells - 40 hour (AID 1224879). Also: nearly all actives have a fitted effect of over 40% in size. Also: potency is read from the fitted curve at half-maximal effect. In short, it runs like this: as §4
A short description of experiment [10]: qHTS RealTime-Glo MT Cell Viability Assay in HEK293 cells - 0 hour (AID 1224880). In short, it runs like this:
as §3

Experiment [11] is described as follows: A CellTox Green Cytotoxicity Assay to monitor cytotoxicity in HEK293 cells - 32 hour (AID 1224881). Also: nearly all actives have a fitted effect of over 40% in size. Also: potency is read from the fitted curve at half-maximal effect. A digest of the protocol:
as §2

A short description of experiment [12]: A CellTox Green Cytotoxicity Assay to monitor cytotoxicity in HepG2 cells - 0 hour (AID 1224882). Also: nearly all actives have a fitted effect of over 35% in size. In short, it runs like this: as §4
A short description of experiment [13]: A CellTox Green Cytotoxicity Assay to monitor cytotoxicity in HepG2 cells - 32 hour (AID 1224883). Also: nearly all actives have a fitted effect of over 50% in size. Also: potency is read from the fitted curve at half-maximal effect. In short, it runs like this: as §4
Experiment [14] in a line: A CellTox Green Cytotoxicity Assay to monitor cytotoxicity in HEK293 cells - 8 hour (AID 1224884). Also: nearly all actives have a fitted effect of over 35% in size. Also: potency is read from the fitted curve at half-maximal effect. In short, it runs like this:
as §2

Experiment [15] in a line: qHTS RealTime-Glo MT Cell Viability Assay in HepG2 cells - 16 hour (AID 1224885). Also: nearly all actives have a fitted effect of over 50% in size. Also: potency is read from the fitted curve at half-maximal effect. A digest of the protocol:
as §5

The nature of experiment [16]: qHTS RealTime-Glo MT Cell Viability Assay in HEK293 cells - 24 hour (AID 1224886). Also: nearly all actives have a fitted effect of over 50% in size. Also: potency is read from the fitted curve at half-maximal effect. A digest of the protocol:
(§6)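 Reads taken at 0, 8, 16, 24, 32 and 40 h from the same wells. HEK293 cells (600/well) carried RealTime-Glo reagents from seeding, with compound added after a 5 h settle at 37 C.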

A short description of experiment [17]: qHTS RealTime-Glo MT Cell Viability Assay in HEK293 cells - 8 hour (AID 1224887). Also: nearly all actives have a fitted effect of over 50% in size. Also: potency is read from the fitted curve at half-maximal effect. In short, it runs like this:
as §3

Experiment [18] in a line: A CellTox Green Cytotoxicity Assay to monitor cytotoxicity in HEK293 cells - 16 hour (AID 1224888). Also: nearly all actives have a fitted effect of over 35% in size. Also: potency is read from the fitted curve at half-maximal effect. A digest of the protocol:
as §2

Experiment [19] can be described thus: qHTS RealTime-Glo MT Cell Viability Assay in HepG2 cells - 0 hour (AID 1224889). Also: nearly all actives have a fitted effect of over 50% in size. A digest of the protocol: as §5
Experiment [20] in a line: qHTS RealTime-Glo MT Cell Viability Assay in HEK293 cells - 16 hour (AID 1224872). Also: nearly all actives have a fitted effect of over 50% in size. Also: potency is read from the fitted curve at half-maximal effect. In short, it runs like this: as §6

SMILES strings stand for the structures. A number with no mark means an inactive call. Results filed as inconclusive are left out. Active and inactive are the calls of the source. Calls follow the shape of the dose curve; as a rule, active = well fitted curve in the direction sought with a large enough effect in the repeat runs; inconclusive = weak or mixed curves; inactive = no such curve, though single readings can be large; an effect the other way counts as inactive or inconclusive.

From PubChem BioAssay (Tox21) come the findings set out here.
% is scaled to controls: 0 for no effect and ±100 for the full control effect.

In the case of `C1C[C@@H]2[C@H]3CC[C@H](C3)[C@@H]2C1`, the Potency result in experiment [1], in [2], in experiment [3], in experiment [5], in [6] and in experiment [7] was “inactive” each time. Besides, the Potency entry in experiment [8], in experiment [9], in experiment [10], in experiment [11], in experiment [12] and in [13] was “inactive” each time. The Potency result in experiment [14], in experiment [15], in [16], in [17], in [18] and in experiment [19] was “inactive” in each case. Also, the max response in [4] was -10.1%.

For `Cc1ccc(Cl)c(Nc2ccccc2C(=O)O)c1Cl`, the Potency result in experiment [1], in [2], in [3], in experiment [5], in experiment [6] and in experiment [7] was “inactive” in each case. The Potency result in [8], in experiment [9], in experiment [10], in [11], in [12] and in [13] was “inactive” throughout. Moreover, the Potency entry in experiment [15], in experiment [16], in experiment [17] and in experiment [18] was “inactive” in each case. Further, the max response in experiment [4] was -3%.

On to `CCOc1ccccc1O[C@H](c1ccccc1)[C@H]1CNCCO1`, for which the Potency entry in [1], in experiment [2], in experiment [20], in experiment [5], in experiment [6] and in experiment [7] was “inactive” each time. The Potency result in experiment [8], in experiment [10], in experiment [12], in [15], in experiment [16] and in experiment [17] was “inactive” throughout. In [18], the Potency result is “inactive”. Moreover, the max response in experiment [4] is 1.67%.

Take `CC(C)(c1ccccc1)c1ccccc1`: the Potency entry in experiment [1], in [3], in experiment [6], in [7], in experiment [8] and in experiment [9] was “inactive” each time. Moreover, the Potency result in [10], in [12], in experiment [13], in experiment [15], in [16] and in [19] was “inactive” throughout. The Potency in experiment [2], in experiment [5] and in [11] was 51.1 µM (active) each time. Also, the max response in experiment [4] was -9.58%.

For `CC(C)(C)C(=O)C(=O)O`, the Potency result in experiment [1], in experiment [2], in experiment [20], in experiment [6], in [7] and in experiment [8] was “inactive” throughout. Further, the Potency entry in experiment [10], in [11], in [12], in experiment [14], in experiment [15] and in experiment [16] was “inactive” in each case. The Potency result in [17] and in [19] was “inactive” in each case. In addition, the max response in experiment [4] was 0.984%.

As to `C=C/C(C)=C/C/C=C(\C)CCC=C(C)C`, the Potency entry in experiment [1], in experiment [2], in experiment [3], in [5], in experiment [6] and in [7] was “inactive” throughout. The Potency entry in experiment [8], in [9], in experiment [10], in experiment [11], in experiment [12] and in [13] was “inactive” in each case. Also, the Potency result in [14], in experiment [15], in experiment [16], in [17], in experiment [18] and in experiment [19] was “inactive” throughout. Besides, the max response in experiment [4] is -7.52%.

`CC(C)COCC(CN(Cc1ccccc1)c1ccccc1)N1CCCC1` (centres undefined): the Potency is 23.9 µM (active) in experiment [1]; 21.3 µM (active) in [2]; 8.49 µM (active) in experiment [20]; 10.7 µM (active) in [4]; 23.9 µM (active) in [5]; 21.3 µM (active) in experiment [6]. For the same compound, the Potency in experiment [7] is 21.3 µM (active); in experiment [8], 23.9 µM (active); in experiment [9], 19 µM (active); in experiment [11], 23.9 µM (active); in experiment [13], 21.3 µM (active); in experiment [14], 21.3 µM (active). Also, the Potency in experiment [15] was 21.3 µM (active); in experiment [16], 15.1 µM (active); in [17] it was 15.1 µM (active); in experiment [18], 23.9 µM (active). Besides, in experiment [12], the Potency entry is “inactive”.

On to `CCCCCCCC/C=C\CCCCCCCCO`, for which the Potency result in experiment [1], in [2], in experiment [3], in [5], in experiment [6] and in experiment [7] was “inactive” each time. Moreover, the Potency result in experiment [8], in experiment [9], in experiment [10], in [11], in experiment [12] and in experiment [13] was “inactive” each time. Moreover, the Potency entry in experiment [14], in experiment [15], in experiment [16], in experiment [17], in [18] and in experiment [19] was “inactive” each time. The max response in experiment [4] is 15%.

As to `Nc1ccc(N=Nc2ccccc2)c(N)c1`, the Potency result in experiment [1], in [2], in [5], in [6], in experiment [7] and in [8] was “inactive” in each case. For the same compound, the Potency entry in [9], in [11], in [12], in experiment [13], in [14] and in experiment [18] was “inactive” each time. The Potency entry in experiment [19] was “inactive”. The Potency in experiment [20] is 42.7 µM (active); in experiment [4], 38.1 µM (active); in experiment [16], 42.7 µM (active).

`O=C(/C=C/c1ccc(O)c(O)c1)O[C@@H]1C[C@@](OC(=O)/C=C/c2ccc(O)c(O)c2)(C(=O)O)C[C@@H](O)[C@@H]1O`: the Potency result in experiment [1], in experiment [2], in experiment [20], in experiment [5], in experiment [6] and in experiment [7] was “inactive” throughout. For the same compound, the Potency result in experiment [9], in experiment [10], in experiment [12], in [13], in [14] and in [15] was “inactive” in each case. The Potency entry in experiment [16], in [17] and in experiment [18] was “inactive” throughout. Moreover, in [4], the max response was 3.32%.

As to `CC(=O)Oc1ccc([N+](=O)[O-])cc1CCl`, the Potency entry in [1], in experiment [2], in [3], in experiment [5], in experiment [6] and in [7] was “inactive” each time. For the same compound, the Potency entry in experiment [8], in experiment [9], in experiment [10], in experiment [11], in experiment [12] and in experiment [13] was “inactive” in each case. In addition, the Potency entry in [14], in experiment [15], in experiment [18] and in experiment [19] was “inactive” throughout. For the same compound, the Potency in experiment [4] was 3.47 µM (active); in [16] it was 4.36 µM (active).

Take `O=[N+]([O-])c1cc(C2CCCCC2)c(O)c([N+](=O)[O-])c1`: the Potency in experiment [1] was 48.9 µM (active); in [20], 27.5 µM (active); in [4], 12.3 µM (active); in [16], 13.8 µM (active). Besides, the Potency result in experiment [2], in experiment [5], in experiment [6], in [11], in experiment [12] and in experiment [14] was “inactive” each time. In addition, the Potency entry in experiment [18] was “inactive”.

For `CC1CC(OC(=O)C(O)c2ccccc2)CC(C)(C)N1C` (centres undefined), the Potency result in [1], in [2], in experiment [20], in experiment [5], in experiment [6] and in experiment [8] was “inactive” throughout. For the same compound, the Potency entry in experiment [9], in [10], in experiment [12], in experiment [13], in experiment [14] and in experiment [15] was “inactive” throughout. The Potency entry in [16], in experiment [17], in experiment [18] and in experiment [19] was “inactive” each time. Moreover, in experiment [4], the max response was 0.136%.

For `C[C@@H]1CN(CCCn2c3ccccc3c3ccccc32)C[C@H](C)N1`, the Potency was 23.9 µM (active) in [1]; 23.9 µM (active) in experiment [2]; 26.8 µM (active) in [20]; 23.9 µM (active) in [4]; 23.9 µM (active) in experiment [5]; 26.8 µM (active) in experiment [6]. Also, the Potency is 23.9 µM (active) in experiment [7]; 26.8 µM (active) in experiment [8]; 23.9 µM (active) in experiment [9]; 23.9 µM (active) in [11]; 23.9 µM (active) in experiment [13]; 23.9 µM (active) in experiment [15]. Moreover, the Potency was 23.9 µM (active) in experiment [16] and 21.3 µM (active) in experiment [18]. Further, the Potency result in experiment [12] was “inactive”.
